# Measured values taken from the supplement of paper PMC4466140.
# B1: unnamed (peptide)
# chain: KTRLRPAFIQQLWSS
# B2: unnamed (peptide)
# chain: LPMNIQPDLPPRKIM
# Key:
# Experiment in all cases: SPOT peptide array binding signal intensity (averaged, normalized) (arbitrary units (background-subtracted, floor 0; scale differs between SH3 domains)); higher = stronger binding of the SH3 domain to the peptide
# [1] = target: AgAbp1
# Outline: (§1)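 Cellulose membranes carried synthetic 15-mer peptides with cysteines swapped for serines. These were incubated overnight at 4°C with 10 μg/ml of GST-fused SH3 domains from four yeast species in TBS-based blocking buffer. Binding signal, detected with anti-GST antibody and quantified in Genespotter, is the normalized, background-subtracted spot intensity averaged over replicates, in arbitrary units specific to each domain.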
# [2] = target: AgBbc1
# Outline: as §1
# [3] = target: AgBem1-D1
# Outline: as §1
# [4] = target: AgBzz1-D1
# Outline: as §1
# [5] = target: AgBzz1-D2
# Outline: as §1
# [6] = target: AgCyk3
# Outline: as §1
# [7] = target: AgFus1
# Outline: as §1
# [8] = target: AgHof1
# Outline: as §1
# [9] = target: AgHse1
# Outline: as §1
# [10] = target: AgLsb1
# Outline: as §1
# [11] = target: AgLsb4
# Outline: as §1
# [12] = target: AgMyo5
# Outline: as §1
# [13] = target: AgNbp2
# Outline: as §1
# [14] = target: AgRvs167
# Outline: as §1
# [15] = target: AgSho1
# Outline: as §1
# [16] = target: AgSla1-D1-D2
# Outline: as §1
# [17] = target: AgSla1-D3
# Outline: as §1
# [18] = target: CaAbp1-D1
# Outline: as §1
# [19] = target: CaAbp1-D2
# Outline: as §1
# [20] = target: CaBbc1
# Outline: as §1
# [21] = target: CaBem1-D1
# Outline: as §1
# [22] = target: CaBzz1-D1
# Outline: as §1
# [23] = target: CaBzz1-D2
# Outline: as §1
# [24] = target: CaCyk3
# Outline: as §1
# [25] = target: CaFus1
# Outline: as §1
# [26] = target: CaHof1
# Outline: as §1
# [27] = target: CaHse1
# Outline: as §1
# [28] = target: CaLsb1
# Outline: as §1
# [29] = target: CaLsb4
# Outline: as §1
# [30] = target: CaMyo5
# Outline: as §1
# [31] = target: CaNbp2
# Outline: as §1
# [32] = target: CaRvs167
# Outline: as §1
# [33] = target: CaRvs167-3
# Outline: as §1
# [34] = target: CaSho1
# Outline: as §1
# [35] = target: CaSla1-D1-D2
# Outline: as §1
# [36] = target: CaSla1-D3
# Outline: as §1
# [37] = target: ScAbp1
# Outline: as §1
# [38] = target: ScBbc1
# Outline: as §1
# [39] = target: ScBem1-D1
# Outline: as §1
# [40] = target: ScBzz1-D1
# Outline: as §1
# [41] = target: ScBzz1-D2
# Outline: as §1
# [42] = target: ScCyk3
# Outline: as §1
# [43] = target: ScFus1
# Outline: as §1
# [44] = target: ScHof1
# Outline: as §1
# [45] = target: ScHse1
# Outline: as §1
# [46] = target: ScLsb1
# Outline: as §1
# [47] = target: ScLsb2
# Outline: as §1
# [48] = target: ScLsb3
# Outline: as §1
# [49] = target: ScLsb4
# Outline: as §1
# [50] = target: ScMyo3
# Outline: as §1
# [51] = target: ScMyo5
# Outline: as §1
# [52] = target: ScNbp2
# Outline: as §1
# [53] = target: ScPex13
# Outline: as §1
# [54] = target: ScRvs167
# Outline: as §1
# [55] = target: ScSho1
# Outline: as §1
# [56] = target: ScSla1-D1-D2
# Outline: as §1
# [57] = target: ScSla1-D3
# Outline: as §1
# [58] = target: SpAbp1-D1
# Outline: as §1
# [59] = target: SpBbc1
# Outline: as §1
# [60] = target: SpBzz1-D1
# Outline: as §1
# [61] = target: SpBzz1-D2
# Outline: as §1
# [62] = target: SpCyk3
# Outline: as §1
# [63] = target: SpHof1
# Outline: as §1
# [64] = target: SpHof1-2
# Outline: as §1
# [65] = target: SpHof1-3
# Outline: as §1
# [66] = target: SpHse1
# Outline: as §1
# [67] = target: SpLsb1
# Outline: as §1
# [68] = target: SpLsb4
# Outline: as §1
# [69] = target: SpMyo1
# Outline: as §1
# [70] = target: SpNbp2
# Outline: as §1
# [71] = target: SpPex13
# Outline: as §1
# [72] = target: SpRvs167
# Outline: as §1
# [73] = target: SpSla1-D1-D2
# Outline: as §1
# [74] = target: SpSla1-D3
# Outline: as §1
binder,measurement,setting,value
B1,SPOT peptide array binding signal intensity,[1],12
same,SPOT peptide array binding signal intensity,[2],18.8
same,SPOT peptide array binding signal intensity,[3],181
same,SPOT peptide array binding signal intensity,[4],82.5
same,SPOT peptide array binding signal intensity,[5],32.5
same,SPOT peptide array binding signal intensity,[6],1
same,SPOT peptide array binding signal intensity,[7],286
same,SPOT peptide array binding signal intensity,[8],45.5
same,SPOT peptide array binding signal intensity,[9],630
same,SPOT peptide array binding signal intensity,[10],1
same,SPOT peptide array binding signal intensity,[11],29.5
same,SPOT peptide array binding signal intensity,[12],3
same,SPOT peptide array binding signal intensity,[13],94.5
same,SPOT peptide array binding signal intensity,[14],2.83
same,SPOT peptide array binding signal intensity,[15],12
same,SPOT peptide array binding signal intensity,[16],18
same,SPOT peptide array binding signal intensity,[17],19.8
same,SPOT peptide array binding signal intensity,[18],130
same,SPOT peptide array binding signal intensity,[19],38.5
same,SPOT peptide array binding signal intensity,[20],82.5
same,SPOT peptide array binding signal intensity,[21],46
same,SPOT peptide array binding signal intensity,[22],58.5
same,SPOT peptide array binding signal intensity,[23],59
same,SPOT peptide array binding signal intensity,[24],6
same,SPOT peptide array binding signal intensity,[25],912
same,SPOT peptide array binding signal intensity,[26],2
same,SPOT peptide array binding signal intensity,[27],10.8
same,SPOT peptide array binding signal intensity,[28],0.5
same,SPOT peptide array binding signal intensity,[29],14
same,SPOT peptide array binding signal intensity,[30],4
same,SPOT peptide array binding signal intensity,[31],338
same,SPOT peptide array binding signal intensity,[32],17.3
same,SPOT peptide array binding signal intensity,[33],2
same,SPOT peptide array binding signal intensity,[34],338
same,SPOT peptide array binding signal intensity,[35],≤ 0
same,SPOT peptide array binding signal intensity,[36],9.5
same,SPOT peptide array binding signal intensity,[37],17
same,SPOT peptide array binding signal intensity,[38],6.25
same,SPOT peptide array binding signal intensity,[39],60
same,SPOT peptide array binding signal intensity,[40],29.5
same,SPOT peptide array binding signal intensity,[41],82.5
same,SPOT peptide array binding signal intensity,[42],47
same,SPOT peptide array binding signal intensity,[43],170
same,SPOT peptide array binding signal intensity,[44],5.75
same,SPOT peptide array binding signal intensity,[45],1510
same,SPOT peptide array binding signal intensity,[46],≤ 0
same,SPOT peptide array binding signal intensity,[47],≤ 0
same,SPOT peptide array binding signal intensity,[48],74.5
same,SPOT peptide array binding signal intensity,[49],1.5
same,SPOT peptide array binding signal intensity,[50],10
same,SPOT peptide array binding signal intensity,[51],3.5
same,SPOT peptide array binding signal intensity,[52],121
same,SPOT peptide array binding signal intensity,[53],6.25
same,SPOT peptide array binding signal intensity,[54],13
same,SPOT peptide array binding signal intensity,[55],431
same,SPOT peptide array binding signal intensity,[56],36
same,SPOT peptide array binding signal intensity,[57],27.5
same,SPOT peptide array binding signal intensity,[58],54.5
same,SPOT peptide array binding signal intensity,[59],4
same,SPOT peptide array binding signal intensity,[60],170
same,SPOT peptide array binding signal intensity,[61],1
same,SPOT peptide array binding signal intensity,[62],5
same,SPOT peptide array binding signal intensity,[63],117
same,SPOT peptide array binding signal intensity,[64],13.2
same,SPOT peptide array binding signal intensity,[65],571
same,SPOT peptide array binding signal intensity,[66],696
same,SPOT peptide array binding signal intensity,[67],≤ 0
same,SPOT peptide array binding signal intensity,[68],7
same,SPOT peptide array binding signal intensity,[69],3
same,SPOT peptide array binding signal intensity,[70],58.5
same,SPOT peptide array binding signal intensity,[71],17
same,SPOT peptide array binding signal intensity,[72],6.67
same,SPOT peptide array binding signal intensity,[73],≤ 0
same,SPOT peptide array binding signal intensity,[74],8
B2,SPOT peptide array binding signal intensity,[1],11.5
same,SPOT peptide array binding signal intensity,[2],73.8
same,SPOT peptide array binding signal intensity,[3],263
same,SPOT peptide array binding signal intensity,[4],≤ 0
same,SPOT peptide array binding signal intensity,[5],5
same,SPOT peptide array binding signal intensity,[6],6
same,SPOT peptide array binding signal intensity,[7],301
same,SPOT peptide array binding signal intensity,[8],109
same,SPOT peptide array binding signal intensity,[9],139
same,SPOT peptide array binding signal intensity,[10],904
same,SPOT peptide array binding signal intensity,[11],3030
same,SPOT peptide array binding signal intensity,[12],≤ 0
same,SPOT peptide array binding signal intensity,[13],152
same,SPOT peptide array binding signal intensity,[14],525
same,SPOT peptide array binding signal intensity,[15],218
same,SPOT peptide array binding signal intensity,[16],≤ 0
same,SPOT peptide array binding signal intensity,[17],2.5
same,SPOT peptide array binding signal intensity,[18],63.5
same,SPOT peptide array binding signal intensity,[19],59.5
same,SPOT peptide array binding signal intensity,[20],423
same,SPOT peptide array binding signal intensity,[21],42
same,SPOT peptide array binding signal intensity,[22],290
same,SPOT peptide array binding signal intensity,[23],98.2
same,SPOT peptide array binding signal intensity,[24],15
same,SPOT peptide array binding signal intensity,[25],1460
same,SPOT peptide array binding signal intensity,[26],≤ 0
same,SPOT peptide array binding signal intensity,[27],224
same,SPOT peptide array binding signal intensity,[28],16.2
same,SPOT peptide array binding signal intensity,[29],7000
same,SPOT peptide array binding signal intensity,[30],60
same,SPOT peptide array binding signal intensity,[31],410
same,SPOT peptide array binding signal intensity,[32],1050
same,SPOT peptide array binding signal intensity,[33],0.5
same,SPOT peptide array binding signal intensity,[34],799
same,SPOT peptide array binding signal intensity,[35],409
same,SPOT peptide array binding signal intensity,[36],242
same,SPOT peptide array binding signal intensity,[37],16
same,SPOT peptide array binding signal intensity,[38],7.5
same,SPOT peptide array binding signal intensity,[39],1
same,SPOT peptide array binding signal intensity,[40],13
same,SPOT peptide array binding signal intensity,[41],10.5
same,SPOT peptide array binding signal intensity,[42],9
same,SPOT peptide array binding signal intensity,[43],510
same,SPOT peptide array binding signal intensity,[44],≤ 0
same,SPOT peptide array binding signal intensity,[45],92
same,SPOT peptide array binding signal intensity,[46],362
same,SPOT peptide array binding signal intensity,[47],218
same,SPOT peptide array binding signal intensity,[48],5190
same,SPOT peptide array binding signal intensity,[49],3270
same,SPOT peptide array binding signal intensity,[50],14
same,SPOT peptide array binding signal intensity,[51],0.75
same,SPOT peptide array binding signal intensity,[52],348
same,SPOT peptide array binding signal intensity,[53],234
same,SPOT peptide array binding signal intensity,[54],2170
same,SPOT peptide array binding signal intensity,[55],682
same,SPOT peptide array binding signal intensity,[56],192
same,SPOT peptide array binding signal intensity,[57],212
same,SPOT peptide array binding signal intensity,[58],48
same,SPOT peptide array binding signal intensity,[59],≤ 0
same,SPOT peptide array binding signal intensity,[60],362
